# AmpC inh no detg = AmpC beta-lactamase inhibition without detergent | AmpC nitrocefin hydrolysis, absorbance 480 nm, 0.0001% Triton | Potency, µM (titrated, usually from 57.1 µM), for the others: at the top dose activity change, negative = inhibition, usual class: inhibitors | 0.52% of 330,000 active | AID 485341;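 note: plate controls were no compound for no effect and no enzyme for full effect; nearly all actives have a fitted effect of over 20% in size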
# Target sequence (P00811 whole entry, looked up): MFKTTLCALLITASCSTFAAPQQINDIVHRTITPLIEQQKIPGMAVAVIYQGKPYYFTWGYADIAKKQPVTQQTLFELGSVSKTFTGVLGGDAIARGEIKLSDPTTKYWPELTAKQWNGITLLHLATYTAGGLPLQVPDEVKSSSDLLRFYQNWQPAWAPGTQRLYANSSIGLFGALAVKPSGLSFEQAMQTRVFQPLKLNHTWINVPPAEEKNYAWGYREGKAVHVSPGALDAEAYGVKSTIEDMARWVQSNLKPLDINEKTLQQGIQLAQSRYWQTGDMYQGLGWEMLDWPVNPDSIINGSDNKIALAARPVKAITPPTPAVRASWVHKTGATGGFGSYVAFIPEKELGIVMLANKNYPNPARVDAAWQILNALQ
#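 AmpC (5.3 nM in the dispensed reagent) in 20 mM phosphate pH 7.0 with 0.01% (detergent screen) or 0.0001% Triton X-100 was preincubated with compounds for 15 min at room temperature. Nitrocefin was then added from an 800 uM solution, and hydrolysis was followed at 480 nm.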
# AMA1-RON2 inh = inhibitors of Plasmodium falciparum AMA1-RON2 interaction. Potency, µM (top dose mostly 58.2 µM), inactives show at the top dose activity change, negative = inhibition, actives largely listed as inhibitors. AlphaScreen AMA1-biotinylated RON2 peptide binding. 0.2% of 360,000 active;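 note: 0% = vehicle wells and -100% = peptide control; nearly all actives have a fitted effect of over 45% in size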
#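 AMA1 (3D7) with his tag at 25 nM final met compounds first, then biotinylated RON2 peptide at 25 nM; detection used donor plus acceptor beads, 10 µg/mL apiece, read by AlphaScreen after 30 min at room temperature.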
# Sm TGR inh = S. mansoni TGR enzyme inhibition; purified TGR, DTNB reduction, TNB absorbance 405 nm; Potency, µM (series often up to 114 µM), for inactives: top-dose activity change, negative = inhibition, most hits filed as inhibitors; 3% of 360,000 active; note: nearly all actives have a fitted effect of over 60% in size
#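 Kinetic colorimetric format: TGR-catalysed, NADPH-driven DTNB reduction monitored via TNB absorbance. Enzyme dispensed at 20 nM; compound exposure 15 min at room temperature before reaction start.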
# AmpC inh detg = AmpC beta-lactamase inhibition with detergent present | P00811 | AmpC hydrolysis of nitrocefin, absorbance 480 nm, 0.01% Triton | Potency, µM (top dose mostly 114 µM), inactives show at the top dose activity change, negative = inhibition, actives largely listed as inhibitors | 0.041% of 370,000 active;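 note: 0% = no-compound wells and -100% = no-enzyme wells; nearly all actives have a fitted effect of over 25% in size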
#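 AmpC (5.3 nM in the dispensed reagent) in 20 mM phosphate pH 7.0 with 0.01% (detergent screen) or 0.0001% Triton X-100 was preincubated with compounds for 15 min at room temperature. Nitrocefin was then added from an 800 uM solution, and hydrolysis was followed at 480 nm.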
# FMDV antiviral = antivirals against foot and mouth disease virus; FMDV antiviral cell-based qHTS; Potency, µM (series often up to 57.9 µM), without a hit: at the highest dose activity change, negative = inhibition, actives largely listed as inhibitors; 1.2% of 410,000 active; AID 1159524; calls by dose curve; tested in HEK293T cells; note: read-out not given here; nearly all actives have a fitted effect of over 45% in size
# Numbers without * were called inactive; ? = inconclusive; · = not tested or not shown; [ ] = dose if it differs, or a comment. An excerpt weighted towards active compounds, which were near 4.1% of everything screened. Unless noted, calls come from the whole dose curve; as a rule, active = well fitted curve in the direction sought with a large enough effect; inconclusive = small, poorly fitted or top-dose-only effect, or another doubt; inactive = no such curve, though single readings can be large; an effect the other way counts as inactive or inconclusive. Unless noted, % is set by controls: 0 for no effect and ±100 for the full control effect; potency is the fitted concentration of half-maximal effect.
SMILES,AmpC inh no detg,AMA1-RON2 inh,Sm TGR inh,AmpC inh detg,FMDV antiviral
Cc1[nH]n(C)c(=O)c1C(=O)c1c(-c2ccccc2Cl)noc1C,70.4%,-0.5%,44.7µM*,-1.0%,?
CC(C)N(CCC(=O)c1ccc2ccccc2c1)Cc1ccccc1,-21.9%,6.4%,0.126µM*,?,-28.7%
COc1ccc(N(C(=O)CCl)C(C(=O)NCCc2ccccc2)c2cccs2)cc1 (centres undefined),-10.6%,1.4%,10µM*,-17.2%,15.8µM*
C/C=C1/C[N@@+]2(C)CC[C@]34C(=C(C=O)[C@H]1C[C@H]32)Nc1ccccc14,·,·,·,·,-10.6%
CCS(=O)(=O)N1CCc2cc(C(=O)NCc3ccc(Cl)cc3)ccc21,·,·,-4.1%,16.1%,-25.3%
Cc1ccc(C(C)C)c(OCCN)c1,29.0%,-1.7%,8.8%,-10.3%,-0.9%
CCc1ccc(S(=O)(=O)NCCc2csc(-c3cccnc3)n2)s1,35.5µM*,12.0%,-1.2%,2.6%,17.3%
O=C(COC(=O)c1cncc(Br)c1)NCc1ccco1,3.8%,-15.7%,25.1µM*,-1.8%,-15.6%
CSc1nc(O)c(C(c2ccc(C)cc2)c2c(O)nc(SC)[nH]c2=O)c(=O)[nH]1,2.2%,4.8%,44.7µM*,10.6%,-10.8%
O=C(NNC(=S)NC(=O)c1ccc(Br)cc1)c1ccc([N+](=O)[O-])cc1,-56.3%,104.9%,100µM*,?,0.0%
CC(C)[C@H](NC(=O)OCc1ccccc1)C(=O)OCC(=O)NCc1ccco1,·,-4.5%,·,·,1.0%
Cn1c(=O)oc2cc(S(=O)(=O)CCC(=O)N3CCN(c4cccc(Cl)c4)CC3)ccc21,·,·,3.8%,18.7%,-27.9%
CC(C)(C)CN1CCNC(=O)C1CC(=O)NCc1cccc(-n2cccn2)c1 (centres undefined),50.5%,-4.0%,1.3%,-7.0%,-1.1%
CSc1cccc(CNC(=O)CC2C(=O)NCCN2CC(C)(C)C)c1 (centres undefined),30.7%,1.3%,39.8µM*,7.5%,11.3%
Cc1cc(C)cc(N2CCn3c2nc2c3c(=O)n(CCc3ccccc3)c(=O)n2C)c1,·,·,?,19.1%,-28.8%
CCOc1ccccc1CN1CCc2nc(N3CCN(c4ccccc4F)CC3)ncc2C1,·,·,6.5%,-4.3%,28.2µM*
O=C(/C=C/c1cccc([N+](=O)[O-])c1)c1ccc([N+](=O)[O-])o1,·,6.5%,·,·,?
Cc1cccc(NC(=O)CCNS(=O)(=O)c2ccc3c(c2)CCN3C(=O)C2CC2)c1,·,·,5.2%,0.7%,-5.9%
Cc1ccc(S(=O)(=O)Cc2ccc(C(=O)NCc3ccc4c(c3)OCO4)o2)cc1,-12.2%,-9.1%,25.1µM*,4.8%,-20.2%
O=C(N/N=C\c1cc(Br)c(Br)o1)c1cncc(Br)c1,-30.3%,-3.0%,-0.3%,-9.9%,-3.9%
CC(C)Oc1ccc(CNC(=O)CCCN2C(=O)c3cccnc3Oc3ccc(Cl)cc32)cc1,·,·,0.9%,5.2%,-15.9%
Cc1cccc2sc(N(Cc3cccnc3)C(=O)CCS(=O)(=O)c3ccccc3)nc12,·,·,4.47µM*,-5.1%,-17.0%
Cc1cccc(C)c1NC(=O)CCCSc1nnc(-c2ccc(F)cc2)n1-c1ccccc1,56.6%,7.0%,0.1%,-11.2%,?
Fc1ccc(CNc2nc3c(-c4ccc(F)cc4)nnn3c3ccccc23)cc1,·,·,-1.2%,-9.2%,-4.0%
C/C=C\C=C/C(=O)Nc1cccc(C2=NOC3(C2)C[C@@H](C(N)=O)N(C(=O)c2ccc(Cl)cc2)C3)c1 (some centres undefined),74.2%,0.6%,3.16µM*,-3.2%,6.1%
SMILES,AmpC inh no detg,AMA1-RON2 inh,Sm TGR inh,AmpC inh detg,FMDV antiviral
Cc1ccc(-c2nc3ccccc3c(=O)n2CCN2CCOCC2)cc1,2.24µM*,4.7%,0.9%,0.3%,11.0%
Cc1ccc(CN(C)C(=O)c2ccc3c(c2)NC(=O)CS3)o1,-15.4%,3.4%,10µM*,?,1.2%
COc1cccc(OCCn2c(-c3ccc(Cl)cc3)nc3ccccc3c2=O)c1,·,·,3.8%,11.8%,-10.1%
COc1cc(C(=O)OCC(=O)NCc2ccco2)cc(OC)c1OC,-8.5%,-9.4%,44.7µM*,-15.0%,-29.0%
Cc1ccc(CNC(=O)Cn2cc(C(=O)c3ccc(Cl)cc3)c(=O)c3ccc(C)nc32)cc1,·,·,1.4%,19.0%,-16.3%
COc1cc(OC)cc(C(=O)OCC(=O)NCc2ccco2)c1,7.8%,5.5%,?,4.6%,-18.9%
COc1cccc2c(=O)n(CC(=O)NC3CCCC3)ccc12,-7.6%,11.9%,1.4%,?,22.8%
COc1ccccc1NC(=O)c1ccc(NS(=O)(=O)c2cccc3cccnc23)cc1,7.94µM*,-19.1%,-1.1%,-3.0%,4.0%
CCOC(=O)c1c(N2C(=O)C3C4C=CC(O4)C3C2=O)sc2c1CCCC2 (centres undefined),·,5.5%,3.16µM*,2.8%,-2.7%
CC/C=C\[C@H](O)[C@H](O)C1=C(C)C(=O)[C@]2(O1)C(=O)N[C@@](OC)(C(=O)c1ccccc1)C2O (some centres undefined),-13.6%,-6.4%,39.8µM*,9.2%,-12.0%
O=C(OCc1ccc([N+](=O)[O-])cc1)C1CC(=O)N(CCc2ccccc2)C1 (centres undefined),30.1%,-1.7%,-6.9%,?,0.6%
CC1CC=C2C(C#N)=C(N)C(C#N)(C#N)C(c3cccs3)C2C1 (centres undefined),-49.5%,14.6%,50.1µM*,-15.9%,?
O=C1C2C3C=CC(C4CC34)C2C(=O)N1c1ccc2c(c1)OCO2 (centres undefined),-13.1%,-19.7%,44.7µM*,4.2%,18.8%
Cn1cnc([N+](=O)[O-])c1Sc1ccc([N+](=O)[O-])cc1,-9.9%,5.6%,·,-5.0%,22.4µM*
C[n+]1cc2c3c(ccc2c2ccc4cc5c(cc4c21)OCO5)OCO3,·,·,·,·,25.1µM*
O=C(c1nc(-c2ccc(Cl)cc2)n2c1CCCCC2)N1CCN(c2ccc(F)cc2)CC1,·,·,5.4%,14.2%,-25.1%
Cc1ccc(C2=[N+]([O-])C3(CCCCC3=O)N(O)C2(C)C)cc1 (centres undefined),-18.5%,-0.3%,?,6.9%,9.7%
CC(=O)N1CCC2(CCCN(C(=O)Nc3cccc(C#N)c3)C2)CC1,·,·,·,·,-6.3%
CCOc1cc(C(=O)OCC(=O)NCc2ccco2)cc(OCC)c1OCC,-3.0%,-4.4%,25.1µM*,?,?

# Bioassay records as filed in PubChem BioAssay.
